# Data published in PubChem BioAssay (NCI).
# Compounds without any hit were thinned out: in the full panel of roughly 83,000, 20% have a hit.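 Single-concentration screen, 48 h exposure, 96-well plates. Endpoint: percent growth. Below 10 = active.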 A number with no mark means an inactive call. Calls of active or inactive are those of the source.
# Columns and labels:
# Test in all cases: NCI-60 one-dose screen, 48 h (100 = growth as untreated, 0 = no growth, -100 = all killed)
# Conditions in all cases: 10 µM unless noted
# [1] = system: NCI-H23 lung
# [2] = system: NCI-H226 lung
# [3] = system: NCI-H322M lung
# [4] = system: HOP-62 NSCLC
# [5] = system: NCI-H460 lung
# [6] = system: NCI-H522 lung
# [7] = system: A549/ATCC NSCLC
# [8] = system: 786-0 renal
# [9] = system: COLO 205 colon
# [10] = system: DU-145 prostate
# [11] = system: K-562 leukemia
# [12] = system: MALME-3M melanoma
# [13] = system: MDA-MB-231 breast
# [14] = system: RXF 393 renal
# [15] = system: SF-268 CNS
# [16] = system: SF-295 CNS
# [17] = system: SF-539 CNS
# [18] = system: UACC-257 melanoma
# [19] = system: M14 melanoma
# [20] = system: HCT-15 colon
Compound,growth [1],growth [2],growth [3],growth [4],growth [5],growth [6],growth [7],growth [8],growth [9],growth [10],growth [11],growth [12],growth [13],growth [14],growth [15],growth [16],growth [17],growth [18],growth [19],growth [20]
CC(C)c1ccc(C(=O)Nc2sc3c(CN(C)C)c(O)ccc3c2C(N)=O)cc1,49.1%,86.9%,65.5%,64.4%,72%,43.7%,33%,49.6%,47.1%,51.9%,-41.3% (active),63.9%,38.5%,12.2%,69.3%,61.9%,40.8%,9.32% (active),18.5%,-48.7% (active)
CC(c1ccccn1)C(C)(O)C(C)c1ccccn1 (stereo not given),104%,103%,118%,101%,113%,112%,106%,107%,108%,101%,103%,121%,92.8%,115%,100%,107%,99.7%,99.8%,90.6%,97.4%
O=C(O)c1ccc(NC(=O)c2ccc(Nc3ccnc(C(F)(F)F)c3)cc2)cc1,98.4%,100%,121%,103%,113%,103%,103%,103%,101%,106%,94.1%,103%,109%,97.9%,98%,108%,104%,99.6%,107%,92.1%
NC(=O)N/N=C/c1ccc(Br)o1,97.7%,98.8%,101%,94.2%,110%,89.7%,106%,105%,98.6%,110%,104%,106%,99%,112%,99.6%,103%,101%,105%,101%,96.1%
CCN(CC)CCCCNc1c2ccccc2[n+](C)c2c1[nH]c1ccccc12,-35.9% (active),-11.8% (active),-35.5% (active),-3.3% (active),3.4% (active),-84.7% (active),2.8% (active),-7.1% (active),-65.9% (active),-0.206% (active),-20.8% (active),-63.9% (active),-0.507% (active),-55.6% (active),-16.2% (active),-47.1% (active),-40.6% (active),-42.6% (active),-28.4% (active),80.2%
COc1ccc(Cn2c(NCCCN(C)C)nc(=O)n(Cc3ccc(F)cc3)c2=O)cc1,103%,90.7%,83%,93.5%,108%,95%,110%,89.3%,94.8%,99.4%,87.9%,87.9%,81.4%,83.7%,83.7%,96.2%,108%,92.4%,97.9%,107%
COc1ccc(OC)c2c1[nH]c(=O)c1c3ccccc3cn21,-25.8% (active),48.4%,-70.7% (active),-33.6% (active),-61.2% (active),-50.4% (active),-73.2% (active),-86.3% (active),-91.1% (active),-65% (active),11.2%,-89.4% (active),-89.2% (active),-79.9% (active),-64.9% (active),-76.7% (active),-98.5% (active),-75.5% (active),-54.3% (active),-46.5% (active)
C[n+]1c2ccccc2c(NC2CCNCC2)c2[nH]c3ccccc3c21,3.72% (active),6.63% (active),-38.2% (active),26.5%,-0.0252% (active),-73.2% (active),1.98% (active),58%,-1.65% (active),-1.88% (active),12.7%,-15.7% (active),17.1%,-13.7% (active),-31% (active),13.6%,16.7%,57.2%,60.1%,87.5%
Cc1cc(NC(=O)Nc2cc(Cl)ccc2C)no1,88.3%,105%,146%,96.2%,102%,103%,108%,102%,143%,111%,80.8%,191%,100%,126%,100%,112%,94.1%,115%,109%,100%
CCc1[nH]nc(-c2ccc(OC)cc2)c1-c1ccccc1OCCN(CC)CC,91.4%,94.9%,97.7%,84.6%,103%,114%,93.2%,74.7%,77%,102%,88.4%,95.5%,99.2%,79.3%,89%,85.7%,99%,97.9%,87.1%,105%
O=C(CCc1nnc(Cn2cncn2)o1)c1nc2ccccc2[nH]1,102%,101%,115%,103%,108%,95.5%,105%,104%,124%,109%,104%,92%,98.7%,121%,105%,103%,103%,112%,111%,102%
COc1ccc(OC)c(/C=C/c2nc(=S)n(-c3ccc(Cl)cc3)[nH]2)c1,48.7%,73.3%,100%,69.7%,38.9%,82.1%,66.3%,58.9%,104%,87.6%,22.4%,29.8%,87.2%,51.9%,73.7%,31.2%,39.5%,77.6%,31%,41.2%
COc1cc(Oc2cc(-c3cccnc3)ccc2NC(=O)Nc2ccc(F)cc2F)cc(OC)c1OC,99%,97%,112%,96.4%,99.1%,94.8%,94.6%,100%,96.9%,113%,96.6%,105%,91.5%,97.5%,107%,110%,105%,92.6%,110%,111%
Nc1ncc(-c2cnn(C3CCNCC3)c2)cc1-c1nc2cc(Cl)ccc2o1,-61.7% (active),-63.3% (active),-59.1% (active),-98.1% (active),-100% (active),-87.6% (active),-100% (active),-100% (active),-100% (active),-100% (active),-100% (active),-92.5% (active),-91.7% (active),-96.4% (active),-83.4% (active),-78.7% (active),-100% (active),-93.3% (active),-100% (active),-84.9% (active)
CCCCN(CCCC)CCCOC(=O)c1ccc(N)cc1,96.1%,76.8%,98.2%,88.7%,78.4%,67%,70.9%,95.4%,57.3%,88.2%,96.5%,93%,86.8%,92.1%,96.3%,84.5%,94.4%,88%,93.7%,101%
